# Source: PubChem
# A selection: hits, their analogues and other compounds. The true share with any hit is near 2.8%.
# POLI inh: qHTS for Inhibitors of Polymerase Iota; Pol iota fluorescent replication assay, 10 min; DNA polymerase iota (Homo sapiens), Q9UNA4; actives 1% (n = 390,000); Potency, µM (top dose mostly 115 µM), for the others: at the top dose activity, negative = inhibition, usual class: inhibitors; note: potency is the fitted concentration of half-maximal effect
#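 Fluorescent replication assay read twice, at 0 min and 10 min after adding 50 nM (final) substrate. Enzyme (10 nM) and compounds were first incubated 15 min at room temperature; enzyme-free buffer wells were negative controls.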
# POLB inh: qHTS Assay for Inhibitors of DNA Polymerase Beta; actives 1.3% (n = 340,000); Potency, µM (series often up to 114 µM), without a hit: top-dose activity change, negative = inhibition, most hits filed as inhibitors; P06746; Pol beta primer extension/strand displacement, fluorescence kinetic; note: potency is the fitted concentration of half-maximal effect; % is set by controls: 0 for no effect and ±100 for the full control effect
#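 Pol beta (10 nM) was preincubated with compound for 15 min at room temperature. The reaction was then started with 50 nM substrate and read immediately and after a further 10 min at room temperature.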
# PI4K2A inh: qHTS for small molecular inhibitors of PI4K2A. activity change, negative = inhibition, % at 76.9 µM. actives 0.13% (n = 420,000). purified PI4K2A, ADP-Glo luminescence, 1 h; active compounds read low. Phosphatidylinositol 4-kinase type 2-alpha (Homo sapiens), Q9BTU6; in the data active = activity change below about -50%; inconclusive = mostly about -30% to -49%;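 note: -100% = wells without enzyme as full effect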
#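 In this quantitative HTS, ADP production by PI4K2A was quantified luminescently after 1 h at ambient temperature; 100 microM adenosine served as plate-quality control.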
# PI5P4K alpha inh: qHTS for Inhibitors of phosphatidylinositol 5-phosphate 4-kinase (PI5P4K); Phosphatidylinositol 5-phosphate 4-kinase type-2 alpha (Homo sapiens), P48426; PI5P4Kalpha enzyme, ADP-Glo luminescence, 60 min; active compounds read low; max response, %; actives 1.2% (n = 330,000); AID 652105, 2013; active = max response of -50% or lower; inconclusive = between -30% and -50%; inactive = -30% or higher; note: value at the top dose of about 77 µM; % is set by controls: 0 for no effect and ±100 for the full control effect
#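 qHTS, 1536-well: enzyme/substrate mix, compound by pin tool, 5 microM ATP final; RT 60 min; ADP-Glo reagents 1 (45 min) then 2 (30 min); luminescence.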
# Pol kappa inh: qHTS for Inhibitors of Polymerase Kappa. DNA polymerase kappa (Homo sapiens), Q9UBT6. purified Pol kappa, fluorescent DNA synthesis assay, 10 min. Potency, µM (titrated, usually from 107 µM), inactives show top-dose activity, negative = inhibition, most hits filed as inhibitors. AID 588579, 2011. actives 0.53% (n = 400,000); note: potency is the fitted concentration of half-maximal effect; % is set by controls: 0 for no effect and ±100 for the full control effect
#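 First, compounds were pin-transferred onto 10 nM Pol kappa. After 15 min at room temperature, substrate was added to 50 nM final. Fluorescence was then measured kinetically at 0 and 10 min.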
# POLH inh: qHTS for Inhibitors of Polymerase Eta; recombinant Pol eta, fluorescent DNA replication assay; Potency, µM (series often up to 114 µM), inactives show at the top dose activity change, negative = inhibition, hits mostly inhibitors; actives 1.2% (n = 390,000); note: potency is the fitted concentration of half-maximal effect; % is set by controls: 0 for no effect and ±100 for the full control effect
# Target sequence (Q9Y253 whole entry, looked up): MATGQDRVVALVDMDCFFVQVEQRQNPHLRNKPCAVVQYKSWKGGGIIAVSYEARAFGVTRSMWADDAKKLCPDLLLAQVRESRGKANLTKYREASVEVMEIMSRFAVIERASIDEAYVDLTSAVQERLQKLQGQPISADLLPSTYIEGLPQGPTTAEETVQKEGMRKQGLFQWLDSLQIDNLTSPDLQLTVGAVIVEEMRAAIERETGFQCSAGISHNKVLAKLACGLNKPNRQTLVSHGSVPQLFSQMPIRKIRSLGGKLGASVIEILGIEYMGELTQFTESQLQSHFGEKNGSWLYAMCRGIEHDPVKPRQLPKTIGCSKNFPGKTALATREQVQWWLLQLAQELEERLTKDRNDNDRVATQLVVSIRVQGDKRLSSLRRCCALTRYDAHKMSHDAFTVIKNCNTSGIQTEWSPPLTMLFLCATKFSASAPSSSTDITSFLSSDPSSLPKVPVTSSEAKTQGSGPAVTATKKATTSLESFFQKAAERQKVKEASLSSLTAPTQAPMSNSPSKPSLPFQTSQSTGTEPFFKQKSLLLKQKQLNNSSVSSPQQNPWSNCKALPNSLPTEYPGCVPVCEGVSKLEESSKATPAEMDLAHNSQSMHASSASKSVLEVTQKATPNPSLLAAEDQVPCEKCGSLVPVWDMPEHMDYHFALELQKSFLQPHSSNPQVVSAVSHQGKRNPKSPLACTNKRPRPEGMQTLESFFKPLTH
#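 Pol eta (10 nM) was preincubated with compounds for 15 min at room temperature, after which fluorescent replication substrate (50 nM final) was added to start the reaction. Fluorescence was read kinetically at 0 and 10 min.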
# * = called active by the depositor; ? = inconclusive; . = no result given; ! = a repeat was not active; [ ] = another dose, or the depositor's remark. Unless noted, calls come from the whole dose curve; as a rule, active = well fitted inhibition curve with a large enough effect; inconclusive = small, poorly fitted or top-dose-only effect, or another doubt; inactive = no such curve, though single readings can be large or run the other way.
SMILES,POLI inh,POLB inh,PI4K2A inh,PI5P4K alpha inh,Pol kappa inh,POLH inh
COc1ccc(/C=N/NC(=O)c2cc(C34CC5CC(CC(C5)C3)C4)[nH]n2)cc1O,10%,-14%,-2,-18,-8%,-21%
CCCCNc1nc(=S)[nH]c2cc(OC)c(OC)cc12,5%,89µM*,-2,0,-3%,-5%
COC(=O)c1c(NC(=O)C2CC=CCC2C(=O)O)sc(C(N)=O)c1C (stereo not drawn),14µM*,3%,-9,-20,-17%,?
CCCCCCn1c(SCC#N)nc2ccccc2c1=O,12%,.,.,.,-16%,.
Nc1ccc(O)c(C(=O)O)c1,.,.,-7,.,1.1µM*,.
COc1ccc(-c2nc(SCC(=O)Nc3c(C)cc(C)cc3C)n[nH]2)cc1,9%,-11%,1,.,0%[60.1 µM],-9%
Cc1c(C(=O)OCCOc2ccccc2)[nH]c2c1C(=O)CC(c1ccccc1Cl)C2 (stereo not drawn),35%,17%,-3,.,6%,-5%
Cc1nn(-c2ccccc2)c(C)c1C=NNC(=O)CSc1nc2ccccc2n1C,.,.,2,.,.,.
COc1ccc(-c2coc3c(C)c4oc(=O)c(CCC(=O)O)c(C)c4cc23)cc1,?,?,1,?,-41%,50µM*
Cc1ccc2occ(C3N[C@H](C(=O)O)CS3)c(=O)c2c1 (stereo partly drawn),10µM*,4%,-2,?,-9%,?
COc1ccc(S(=O)(=O)c2c(N)n(Cc3ccco3)c3nc4ccccc4nc23)cc1,7.9µM*,?,?,-89*,25µM*,7.9µM*
C/C(=N\NC(=O)c1ccc(CSc2nc(C)cc(C)n2)cc1)c1ccco1,103%,56µM*,-1,1,-24%,-8%
CCn1c(O)c(/C=C2\C=NN=C2c2ccc(C)cc2)sc1=S,89µM*,44%,-3,3,-14%,-21%
O=C(O)c1ccc(N=NNc2cccc([N+](=O)[O-])c2)cc1,4%,-13%,-11,-53*,0%,-12%
COc1ccc(Oc2c(C(F)(F)F)oc3c(CN4CCCC(C)C4)c(O)ccc3c2=O)cc1 (stereo not drawn),1%,-15%,-8,.,-25%,-8%
CN(C)S(=O)(=O)c1ccc(C(=O)OCc2nnc(-c3ccccc3)o2)cc1,63%,0%,-5,5,4%,-12%
Cc1ccc(N2CCN(C(=O)c3noc4c3COc3ccc(C)cc3-4)CC2)c(C)c1,8%,-17%,-10,.,-18%,-3%
CC1(C)c2ccccc2N2CC(=O)N(CC(N)=O)C21C (stereo not drawn),?,45µM*,-9,.,45µM*,?
CC1(C)N([O-])C2=C(CCCC2)[N+]1=O,?,25µM*,-2,-13,?,22µM*
COc1ccc(CNC(=O)c2cc3cc4ccc(C)cc4nc3o2)cc1,12%,-2%,1,.,-1%,-15%
COc1cc(/C=N/NC(=O)c2cc3ccccc3cc2O)ccc1OCCN1CCCCC1,?,79µM*,-5,-20,-25%,-23%
COc1ccc(C(=O)N2CCC(Oc3cccnc3)CC2)c(OC)c1,.,.,-1,.,.,.
CN(C)CC(=O)N[C@@H]1CC[C@@H](CCNS(=O)(=O)c2ccccc2)O[C@@H]1CO,.,.,4,-1,.,.
CCCCc1ccc(-c2ccc(C)cc2O)nc1,22%,28µM*,0,18,-13%,-6%
O=C(O)c1ccccc1NS(=O)(=O)c1ccc(NN=Cc2cccc(Cl)c2)c([N+](=O)[O-])c1,?,.,-4,-66*,-28%,20µM*
SMILES,POLI inh,POLB inh,PI4K2A inh,PI5P4K alpha inh,Pol kappa inh,POLH inh
CC(=C\c1ccccc1)/C=C1/SC(=S)N(C(C(=O)O)C(C)C)C1=O (stereo not drawn),?,89µM*,-2,-8,-6%,89µM*
O=C(O)/C=C/c1cn(-c2ccccc2)nc1-c1cccc([N+](=O)[O-])c1,22%,7%,-2,-3,2%,-15%
N#Cc1cccc(N=c2ssnc2Cl)c1,70%,1%,-3,-77*,-4%,-17%
Nc1cc2nsnc2cc1Br,3.5µM*,?,?,-16,-19%,3.5µM*
CN(C)c1ccc(CN(C(=O)/C=C/c2ccco2)C2CCS(=O)(=O)C2)cc1 (stereo not drawn),167%,30%,3,-3,-4%,-2%
COc1ccc(C(=O)NCc2cn3ccc(C)cc3n2)cc1,7%,-2%,-3,.,5%,1%
COc1ccccc1NC(=O)c1c(NCc2ccc(C)o2)sc2c1CCCCC2,?,?,-23,.,-14%[60.1 µM],?
CN1C(=O)c2cc(NC(=O)C3CC3)ccc2OC[C@H]2O[C@@H](CC(=O)NC3CCC3)CC[C@@H]21,.,.,0,.,.,.
CCc1ccc(CNC(=O)C2CCCN(c3nnc(C)c4c(C)n(-c5ccccc5)nc34)C2)cc1 (stereo not drawn),33%,50µM*!,0,-4,-2%,?
Fc1ccc(C2=Nc3cccc4cccc(c34)N2)cc1,-11%,-20%,-5,-8,-1%,4%
Cc1cc(NC(=O)c2cc([N+](=O)[O-])cc([N+](=O)[O-])c2)no1,7%,0%,-1,8,11%,13%
O=C(N/N=C/c1cccnc1)c1cccc(NC(=O)c2ccc(Cl)cc2)c1,?,40µM*,1,3,-20%,?
O=C(c1ccc(Cl)c(Cl)c1)N1CCN(c2ccnc3cc(Cl)ccc23)CC1,.,.,-3,.,.,.
CN(C)c1ccc(C(I)C(I)c2ccnc3ccccc23)cc1 (stereo not drawn),-7%,.,.,.,-2%,.
CCOC(=O)C1=CCN(S(=O)(=O)c2ccccc2Br)C1c1cccc(C)c1 (stereo not drawn),.,.,-1,-3,.,.
CC(C)C[C@@H](COCc1ccc([N+](=O)[O-])cc1)N1CCN(C(=O)c2ccc(C(F)(F)F)cc2)CCC1=O,.,.,-11,0,.,.
Fc1ccc(Nc2cncc(-c3ccsc3)c2)cc1Cl,.,.,-50*,-22,.,.
Cc1ccc2c(c1)c1nnc(SCC(=O)Nc3cccc(Cl)c3C)nc1n2CC(=O)O,-1%,22µM*,0,-5,-16%,79µM*
C[C@@H]1[C@@H](O)C[C@@]2(C[C@H](O)c3cc(F)ccc3O2)O[C@H]1c1ccccc1Cl,.,.,-2,.,.,.
